This passage reports growth inhibition results from PubChem BioAssay (NCI).

SMILES strings stand for the structures. The panel holds about 79,000 compounds, 15% with a hit somewhere; the sample as a whole holds those more often. A number with no mark means an inactive call. The source made the active and inactive calls. No stated cut-off is given here; in the data, active means growth inhibition above about 70%; inactive means the rest.

A short description of test [1]: NCI Yeast Anticancer Drug Screen. Data for the rad50 strain (AID 155).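 Further: 0% = growth of vehicle-only cultures of the same strain.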 Conditions: S. cerevisiae rad50 strain growth inhibition, active compounds read high. The method, boiled down:
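Yeast carrying a defined DNA repair defect were exposed to test compounds, and growth was compared with vehicle-treated controls to give percent inhibition.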

Test [2] can be described thus: NCI Yeast Anticancer Drug Screen. Data for the mec2-1 strain (AID 157). As to conditions: S. cerevisiae mec2-1 strain, active compounds read high. The method, boiled down:
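Vehicle-treated cultures served as reference for growth inhibition of compound-exposed mec2-1 yeast.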

A short description of test [3]: NCI Yeast Anticancer Drug Screen. Data for the sgs1 mgt1 strain (AID 161).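 Further: 0% = growth of cultures given vehicle only.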 As to conditions: S. cerevisiae sgs1 mgt1 strain, active compounds read high. A digest of the protocol:
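Inhibition of yeast growth, normalised to vehicle-treated controls, is reported for a strain bearing genetic alterations in DNA damage repair.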

Test [4] is described as follows: NCI Yeast Anticancer Drug Screen. Data for the cln2 rad14 strain (AID 165).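 Further: 0% = growth equal to vehicle treated cultures.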 As to conditions: S. cerevisiae cln2 rad14 strain, active compounds read high. A digest of the protocol:
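Each compound was tested on cln2 rad14 yeast. Inhibition of growth was calculated against vehicle-exposed controls.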

A short description of test [5]: NCI Yeast Anticancer Drug Screen. Data for the bub3 strain (AID 167). Conditions: S. cerevisiae bub3 mutant strain, active compounds read high. A digest of the protocol: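 Compounds were applied to a genetically altered yeast strain carrying a cell-cycle control defect. Growth inhibition was scored against vehicle-treated controls.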
Test [6] can be described thus: NCI Yeast Anticancer Drug Screen. Data for the mlh1 rad18 strain (AID 175). Conditions: S. cerevisiae mlh1 rad18 strain growth inhibition, active compounds read high. A digest of the protocol: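 Vehicle-treated cultures served as the reference for growth inhibition in a yeast strain carrying DNA damage repair alterations exposed to each compound.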
Where [7] appears, read: at 5.0 µM (retest, dose inferred, filed as 0.5).
Where [8] appears, read: at 50.0 µM (retest, dose inferred, filed as 5.0).

With `O=C(CCCCCCCCCCc1ccccc1)c1ccc(Cl)cc1`, the growth inhibition in test [1] (setting [7]) was 7%; in test [1] (setting [8]), 76% (active); in test [1] (at 50.0 µM), 83.7% (active); in test [2] (setting [7]), 5%; in test [2] (setting [8]), 79% (active); in test [2] (at 50.0 µM) it was 42.6%. The growth inhibition was 17% in test [3] (setting [7]); 89% (active) in test [3] (setting [8]); 93.7% (active) in test [3] (at 50.0 µM); 15% in test [4] (setting [7]); 61% in test [4] (setting [8]); 70.8% (active) in test [4] (at 50.0 µM). The growth inhibition in test [5] (setting [7]) is 13%; in test [5] (setting [8]) it was 72% (active); in test [5] (at 50.0 µM), 94.8% (active); in test [6] (setting [7]), 16%; in test [6] (setting [8]) it was 80% (active); in test [6] (at 50.0 µM), 70.6% (active).

Take `COC(=O)C1=C(C(=O)OC)C2(C)OC1C(=O)C21CC1` (stereo not given): the growth inhibition in test [1] (setting [7]) was 15%; in test [1] (setting [8]), 85% (active); in test [1] (at 50.0 µM), 88.3% (active); in test [2] (setting [7]) it was 18%; in test [2] (setting [8]) it was 94% (active); in test [2] (at 50.0 µM) it was 84.6% (active). Also, the growth inhibition was 23% in test [3] (setting [7]); 94% (active) in test [3] (setting [8]); 86.8% (active) in test [3] (at 50.0 µM); 6% in test [4] (setting [7]); 70% (active) in test [4] (setting [8]); 76.2% (active) in test [4] (at 50.0 µM). The growth inhibition was 20% in test [5] (setting [7]); 91% (active) in test [5] (setting [8]); 93.6% (active) in test [5] (at 50.0 µM); 18% in test [6] (setting [7]); 94% (active) in test [6] (setting [8]); 94.5% (active) in test [6] (at 50.0 µM).

In the case of `COC(=O)c1nc(Cl)nc(Cl)c1N`, the growth inhibition in test [1] (setting [7]) was 8%; in test [1] (setting [8]), 95% (active); in test [1] (at 50.0 µM), 96.7% (active); in test [2] (setting [7]), 14%; in test [2] (setting [8]) it was 95% (active); in test [2] (at 50.0 µM), 97.3% (active). Besides, the growth inhibition in test [3] (setting [7]) was 11%; in test [3] (setting [8]), 92% (active); in test [3] (at 50.0 µM), 98.2% (active); in test [4] (setting [7]) it was -3%; in test [4] (setting [8]) it was 92% (active); in test [4] (at 50.0 µM), 96% (active). Besides, the growth inhibition was 7% in test [5] (setting [7]); 95% (active) in test [5] (setting [8]); 97.8% (active) in test [5] (at 50.0 µM); 11% in test [6] (setting [7]); 96% (active) in test [6] (setting [8]); 98.2% (active) in test [6] (at 50.0 µM).

Consider `CC(=O)NC1=C(Cl)C(=O)c2ccccc2C1=O`, for which the growth inhibition is 91% (active) in test [1] (setting [7]); 99% (active) in test [1] (setting [8]); 99.5% (active) in test [1] (at 50.0 µM); 93% (active) in test [2] (setting [7]); 99% (active) in test [2] (setting [8]); 99.5% (active) in test [2] (at 50.0 µM). The growth inhibition was 70% (active) in test [3] (setting [7]); 100% (active) in test [3] (setting [8]); 99.7% (active) in test [3] (at 50.0 µM); 21% in test [4] (setting [7]); 99% (active) in test [4] (setting [8]); 98.8% (active) in test [4] (at 50.0 µM). The growth inhibition in test [5] (setting [7]) is 96% (active); in test [5] (setting [8]), 99% (active); in test [5] (at 50.0 µM), 99.4% (active); in test [6] (setting [7]), 96% (active); in test [6] (setting [8]), 99% (active); in test [6] (at 50.0 µM), 99.5% (active).

For the compound `CCC(CC)(c1ccc(C)cc1)c1ccc(C)cc1`, the growth inhibition in test [1] (setting [7]) was -12%; in test [1] (setting [8]), 99% (active); in test [1] (at 50.0 µM), 99.5% (active); in test [2] (setting [7]), -10%; in test [2] (setting [8]), 99% (active); in test [2] (at 50.0 µM), 99.2% (active). In addition, the growth inhibition in test [3] (setting [7]) was -6%; in test [3] (setting [8]), 99% (active); in test [3] (at 50.0 µM) it was 98.8% (active); in test [4] (setting [7]), -80%; in test [4] (setting [8]), 99% (active); in test [4] (at 50.0 µM), 77.2% (active). In addition, the growth inhibition in test [5] (setting [7]) was 22%; in test [5] (setting [8]), -55%; in test [5] (at 50.0 µM), 92.3% (active); in test [6] (setting [7]), 7%; in test [6] (setting [8]), 99% (active); in test [6] (at 50.0 µM), 99.6% (active).

Turning to `Clc1ccc(C2NC(c3ccccc3)c3c(ccc4ccccc34)O2)cc1` (stereo not given), the growth inhibition is -4% in test [1] (setting [7]); 26% in test [1] (setting [8]); 70.5% (active) in test [1] (at 50.0 µM); 7% in test [2] (setting [7]); 19% in test [2] (setting [8]); 66.2% in test [2] (at 50.0 µM). For the same compound, the growth inhibition in test [3] (setting [7]) is 2%; in test [3] (setting [8]) it was 39%; in test [3] (at 50.0 µM) it was 27.1%; in test [4] (setting [7]), 1%; in test [4] (setting [8]), 15%; in test [4] (at 50.0 µM), 81.2% (active). The growth inhibition in test [5] (setting [7]) is 3%; in test [5] (setting [8]), 7%; in test [5] (at 50.0 µM), 58.6%; in test [6] (setting [7]), 27%; in test [6] (setting [8]), 53%; in test [6] (at 50.0 µM) it was 77.7% (active).

For the compound `CCOC(=O)C(=Cc1ccccc1)C(=O)OCC`, the growth inhibition in test [1] (setting [7]) was 20%; in test [1] (setting [8]), 92% (active); in test [1] (at 50.0 µM), 73% (active); in test [2] (setting [7]) it was 20%; in test [2] (setting [8]), 91% (active); in test [2] (at 50.0 µM), 88.8% (active). For the same compound, the growth inhibition in test [3] (setting [7]) was 9%; in test [3] (setting [8]), 92% (active); in test [3] (at 50.0 µM) it was 92.6% (active); in test [4] (setting [7]), 13%; in test [4] (setting [8]) it was 78% (active); in test [4] (at 50.0 µM), 69.5%. The growth inhibition was 48% in test [5] (setting [7]); 94% (active) in test [5] (setting [8]); 92.2% (active) in test [5] (at 50.0 µM); 12% in test [6] (setting [7]); 94% (active) in test [6] (setting [8]); 93.3% (active) in test [6] (at 50.0 µM).

Take `CC1CCN(SSc2nc3ccccc3s2)CC1`: the growth inhibition in test [1] (setting [7]) was 31%; in test [1] (setting [8]), 91% (active); in test [1] (at 50.0 µM), 28.4%; in test [2] (setting [7]), 36%; in test [2] (setting [8]) it was 94% (active); in test [2] (at 50.0 µM), 80.5% (active). Further, the growth inhibition in test [3] (setting [7]) was 51%; in test [3] (setting [8]), 96% (active); in test [3] (at 50.0 µM) it was 77.4% (active); in test [4] (setting [7]), 44%; in test [4] (setting [8]), 70% (active); in test [4] (at 50.0 µM) it was 21.4%. In addition, the growth inhibition was 61% in test [5] (setting [7]); 97% (active) in test [5] (setting [8]); 82% (active) in test [5] (at 50.0 µM); 30% in test [6] (setting [7]); 73% (active) in test [6] (setting [8]); 79% (active) in test [6] (at 50.0 µM).

Consider `O=C(CC(=O)c1ccccc1NC1=Cc2ccccc2C(=O)C1=O)C(=O)NC1=C(Cl)C(=O)c2ccccc2C1=O`, for which the growth inhibition in test [1] (setting [7]) was 36%; in test [1] (setting [8]), 92% (active); in test [1] (at 50.0 µM) it was 88% (active); in test [2] (setting [7]), 21%; in test [2] (setting [8]), 82% (active); in test [2] (at 50.0 µM), 86.2% (active). Moreover, the growth inhibition is 14% in test [3] (setting [7]); 86% (active) in test [3] (setting [8]); 85.7% (active) in test [3] (at 50.0 µM); 16% in test [4] (setting [7]); 66% in test [4] (setting [8]); 82.7% (active) in test [4] (at 50.0 µM). Also, the growth inhibition in test [5] (setting [7]) was 14%; in test [5] (setting [8]), 94% (active); in test [5] (at 50.0 µM), 84.9% (active); in test [6] (setting [7]), 37%; in test [6] (setting [8]), 90% (active); in test [6] (at 50.0 µM), 86.2% (active).

As for `CC(=O)N1C/C(=C\c2ccccc2)C(=O)/C(=C/c2ccccc2)C1`, the growth inhibition in test [1] (setting [7]) was 60%; in test [1] (setting [8]), 87% (active); in test [1] (at 50.0 µM), 84.9% (active); in test [2] (setting [7]), 47%; in test [2] (setting [8]), 92% (active); in test [2] (at 50.0 µM), 82.7% (active). In addition, the growth inhibition is 46% in test [3] (setting [7]); 98% (active) in test [3] (setting [8]); 79.5% (active) in test [3] (at 50.0 µM); 35% in test [4] (setting [7]); 88% (active) in test [4] (setting [8]); 67.5% in test [4] (at 50.0 µM). Besides, the growth inhibition in test [5] (setting [7]) was 47%; in test [5] (setting [8]), 91% (active); in test [5] (at 50.0 µM), 87.8% (active); in test [6] (setting [7]), 62%; in test [6] (setting [8]), 96% (active); in test [6] (at 50.0 µM) it was 78.9% (active).
